The values below come from PubChem BioAssay (NCI).

This is part of a sample that, as a whole, favours compounds with a hit. Of some 79,000 tested, about 15% had one in any assay. Unmarked numbers belong to inactive results. The source made the active and inactive calls. Cut-off read from the data, not from the text of the source: active = growth inhibition above about 70%; inactive = the rest.

One experiment can be described thus: NCI Yeast Anticancer Drug Screen. Data for the mgt1 strain (AID 153). Particulars: S. cerevisiae mgt1 mutant growth inhibition; at 1.2 µM; stronger effect = higher value. An outline of the steps: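 mgt1 strain exposed; growth vs vehicle control recorded as inhibition.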
Turning to `C/C(=N\O)C1CC2C=C(C#N)C1N(Cc1ccccc1)C2` (stereo not drawn), the growth inhibition was -5%. As for `O=[N+]([O-])C(=C(Sc1ccccc1)Sc1ccccc1)C(Cl)=C(Cl)Cl`, the growth inhibition was 2%. On the same count and under the same terms, with `CCCCCCCCCC/C=C\C(=O)O` the figure was -36%. On to `COc1ccc(N=C2C(=O)Nc3ccc(Br)cc32)cc1`, for which the growth inhibition was 8%. The same measure, in the same setting: the figure for `COc1ccccc1C(=O)OCC1CCCN2CCCCC12` (stereo not drawn) is 23%; for `CC(C)(Br)C(=O)/C=C/c1ccc(Cl)c(Cl)c1` it is -4%; for `Nc1ccccc1CC(O)C(=O)O` (stereo not drawn) it is 4%. Still for that read-out and setting: with `CC(=O)N/N=C/C(C)(C)C(C)(C)/C=N/NC(C)=O` the figure was 2%; with `CN(C)c1nc2sc3c(c2c(=O)o1)CCCC3`, -5%; with `CC(C)OC(=O)Oc1ccccc1OC(=O)OC(C)C`, 2%. On the same count and under the same terms, the figure for `Cc1ccc(N)c(S)c1` is -11%; for `O=C(O)c1ccccc1NC(=S)c1ccccc1` it is 5%; for `COC(=O)c1ccc(NCC2=CC(=O)C=CC2=O)cc1O` it is 9%. With `NC(N)=N/N=C\c1c2ccccc2cc2ccccc12`, the growth inhibition is -38%. Same read-out and setting: the figure for `COC(=O)CSSCc1ccc([N+](=O)[O-])cc1` is -1%. On the same count and under the same terms, with `CCS(=O)(=O)c1ccc(/C=C/C=N/NC(=S)NCC(C)C)cc1` the figure was -2%; with `N#CC(C(=O)Nc1ccccc1)C1=C(Cl)C(=O)c2ccccc2C1=O` (stereo not drawn), 23%. Still for that read-out and setting: the figure for `C[C@H](CCC(=O)NN)[C@H]1CC[C@H]2[C@@H]3CC[C@@H]4C[C@H](O)CC[C@]4(C)[C@H]3CC[C@]12C` is 0%; for `CC[n+]1ccc2c(C)c3[nH]c4ccc(O)cc4c3c(C)c2c1` it is -36%.

Staying with this experiment, now noted: S. cerevisiae mgt1 mutant growth inhibition; at 3.7 µM; stronger effect = higher value.
As to `CCCc1cc(C(=O)OCC)cc(CCC)c1O`, the growth inhibition is -4%. Take `CC(C)[N+]([O-])(CCCNc1c2ccccc2nc2cccc([N+](=O)[O-])c12)C(C)C`: the growth inhibition was 6%. The same measure, in the same setting: the figure for `COc1cc2c3c(cccc3c1)C(=O)N(CCN(C)C)C2=O` is -22%. For `NC(=O)NN=C(CS)CS`, the growth inhibition is 0%. The same measure, in the same setting: the figure for `Cc1ccc(NC(=O)/C(Cl)=C(\Cl)C(=O)O)cc1C` is 7%.

Turning to `CCN(CC)CC[n+]1ccc2c(C)c3[nH]c4ccc(O)cc4c3c(C)c2c1`, the growth inhibition is -1%. Consider `CC(CC(C)(C)[N+](C)(C)C)[N+](C)(C)C` (stereo not drawn), for which the growth inhibition is 1%.

As for `COc1ccc(OC)c2cc3ccccc3cc12`, the growth inhibition is 14%. With `Nc1ncncc1C(C1=C(O)COC1=O)C1=C(O)COC1=O`, the growth inhibition is -4%. As to `CSC1=NNC(SC)=NN1`, the growth inhibition was 14%. Same read-out and setting: with `Cc1c(Cl)ccc2c1S(=O)(=O)c1cccc(Cl)c1-2` the figure was 1%. Same read-out and setting: with `[O-][n+]1c2ccc(O)cc2nc2ccc(Cl)cc21` the figure was 22%; with `COc1ccc2ccc3ccccc3c2c1C=O`, -6%; with `Nc1ccc2c(c1)C(=O)c1cccc(N)c1C2=O`, 4%. As for `O=C(c1ccc(Cl)cc1Cl)C(Cl)Cl`, the growth inhibition was -34%. On the same count and under the same terms, the figure for `COc1cc(C(=O)/C=C/c2ccccc2O)ccc1O` is 84% (active); for `O=Cc1cccc2ccc3ccccc3c12` it is -4%; for `O=C(Nc1ccc(Cl)cc1)OCC#CCCl` it is 96% (active). Consider `Cn1ccnc1Oc1ccc(Cl)cc1`, for which the growth inhibition is -5%. On to `c1ccc2c(c1)C(=NCCCN1CCCCCC1)c1cccn1-2`, for which the growth inhibition was -1%.

Consider `C/C(=N\O)C1CC2C=C(C#N)C1N(Cc1ccccc1)C2` (stereo not drawn), for which the growth inhibition is -4%. Still for that read-out and setting: the figure for `O=[N+]([O-])C(=C(Sc1ccccc1)Sc1ccccc1)C(Cl)=C(Cl)Cl` is 17%; for `CCCCCCCCCC/C=C\C(=O)O` it is -10%; for `COc1ccc(N=C2C(=O)Nc3ccc(Br)cc32)cc1` it is -24%. Same read-out and setting: with `COc1ccccc1C(=O)OCC1CCCN2CCCCC12` (stereo not drawn) the figure was 15%. The same measure, in the same setting: the figure for `CC(C)(Br)C(=O)/C=C/c1ccc(Cl)c(Cl)c1` is 0%. As for `Nc1ccccc1CC(O)C(=O)O` (stereo not drawn), the growth inhibition is -1%.

Consider `CC(=O)N/N=C/C(C)(C)C(C)(C)/C=N/NC(C)=O`, for which the growth inhibition is -2%.

`CN(C)c1nc2sc3c(c2c(=O)o1)CCCC3`: the growth inhibition was -7%.

In the case of `CC(C)OC(=O)Oc1ccccc1OC(=O)OC(C)C`, the growth inhibition was 3%. Same read-out and setting: with `Cc1ccc(N)c(S)c1` the figure was -13%.

`O=C(O)c1ccccc1NC(=S)c1ccccc1`: the growth inhibition is 0%.

Take `COC(=O)c1ccc(NCC2=CC(=O)C=CC2=O)cc1O`: the growth inhibition is 30%. The same measure, in the same setting: the figure for `NC(N)=N/N=C\c1c2ccccc2cc2ccccc12` is -54%; for `COC(=O)CSSCc1ccc([N+](=O)[O-])cc1` it is 1%; for `CCS(=O)(=O)c1ccc(/C=C/C=N/NC(=S)NCC(C)C)cc1` it is 2%. Same read-out and setting: with `N#CC(C(=O)Nc1ccccc1)C1=C(Cl)C(=O)c2ccccc2C1=O` (stereo not drawn) the figure was 6%. In the case of `C[C@H](CCC(=O)NN)[C@H]1CC[C@H]2[C@@H]3CC[C@@H]4C[C@H](O)CC[C@]4(C)[C@H]3CC[C@]12C`, the growth inhibition is -1%. Still for that read-out and setting: the figure for `CC[n+]1ccc2c(C)c3[nH]c4ccc(O)cc4c3c(C)c2c1` is -14%.
